# Structures can show the parent of a compound that is named as a salt. ± gives the standard deviation of the averaged measurements.
# Key:
# Test in all cases: promoter activity interaction Z-score (Lux/OD deviation from empty-vector control); higher = stronger promoter induction by the compound
# [1] = test system: E. coli BW25113 acrABp lux reporter
# Procedure, shortened: (§1)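 E. coli BW25113 (wild type or marA, soxS or rob deletion) carrying low-copy luxCDABE promoter reporters grew in 40 µl LB Lennox in 384-well plates at 37°C. Each compound was tested at four 1:2 dilutions in biological duplicates. OD600 and luminescence were read every 30 min for 12 h. Areas were taken over 0–8 h (wild type) or 1–9 h (mutants), and wells below 10% of median growth area were removed. The score is the Z-transformed residual of growth-normalised luminescence fitted against the empty-vector control.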
# [2] = test system: E. coli BW25113 marRABp lux reporter
# Procedure, shortened: as §1
# [3] = test system: E. coli BW25113 micFp lux reporter
# Procedure, shortened: as §1
# [4] = test system: E. coli BW25113 ompFp lux reporter
# Procedure, shortened: as §1
# [5] = test system: E. coli BW25113 robp lux reporter
# Procedure, shortened: as §1
# [6] = test system: E. coli BW25113 soxSp lux reporter
# Procedure, shortened: as §1
# [7] = test system: E. coli BW25113 tolCp lux reporter
# Procedure, shortened: as §1
# [8] = 28.9 µg/ml, genetic background: wild type
# [9] = 28.9 µg/ml, genetic background: ΔmarA
# [10] = 28.9 µg/ml, genetic background: Δrob
# [11] = 28.9 µg/ml, genetic background: ΔsoxS
# [12] = 57.7 µg/ml, genetic background: wild type
# [13] = 57.7 µg/ml, genetic background: ΔmarA
# [14] = 57.7 µg/ml, genetic background: Δrob
# [15] = 57.7 µg/ml, genetic background: ΔsoxS
# [16] = 115.5 µg/ml, genetic background: wild type
# [17] = 115.5 µg/ml, genetic background: ΔmarA
# [18] = 115.5 µg/ml, genetic background: Δrob
# [19] = 115.5 µg/ml, genetic background: ΔsoxS
# [20] = 230.9 µg/ml, genetic background: wild type
# [21] = 230.9 µg/ml, genetic background: ΔmarA
# [22] = 230.9 µg/ml, genetic background: Δrob
# [23] = 230.9 µg/ml, genetic background: ΔsoxS
structure (smiles),measurement,setting,value
O=C(O)COCCN1CCN(C(c2ccccc2)c2ccc(Cl)cc2)CC1 (configuration not stated) [Cetirizine dihydrochloride],promoter activity interaction Z-score,[1]; [8],0.153 ± 0.22
same,promoter activity interaction Z-score,[1]; [9],-0.276 ± 0.91
same,promoter activity interaction Z-score,[1]; [10],0.0774 ± 0.078
same,promoter activity interaction Z-score,[1]; [11],0.344 ± 0.22
same,promoter activity interaction Z-score,[1]; [12],0.202 ± 0.41
same,promoter activity interaction Z-score,[1]; [13],-0.0899 ± 0.93
same,promoter activity interaction Z-score,[1]; [14],-0.297 ± 0.33
same,promoter activity interaction Z-score,[1]; [15],0.424 ± 0.48
same,promoter activity interaction Z-score,[1]; [16],-0.397 ± 0.14
same,promoter activity interaction Z-score,[1]; [17],-0.531 ± 0.29
same,promoter activity interaction Z-score,[1]; [18],-0.491 ± 0.057
same,promoter activity interaction Z-score,[1]; [19],-0.239 ± 0.68
same,promoter activity interaction Z-score,[1]; [20],-0.0515 ± 0.05
same,promoter activity interaction Z-score,[1]; [21],-0.913 ± 0.67
same,promoter activity interaction Z-score,[1]; [22],-0.435 ± 0.21
same,promoter activity interaction Z-score,[1]; [23],-0.388 ± 0.13
same,promoter activity interaction Z-score,[2]; [8],-0.0717 ± 0.029
same,promoter activity interaction Z-score,[2]; [9],0.0437 ± 0.062
same,promoter activity interaction Z-score,[2]; [10],0.000338 ± 0.29
same,promoter activity interaction Z-score,[2]; [11],-0.0906 ± 0.0024
same,promoter activity interaction Z-score,[2]; [12],0.151 ± 0.32
same,promoter activity interaction Z-score,[2]; [13],-0.0182 ± 0.02
same,promoter activity interaction Z-score,[2]; [14],-0.17 ± 0.18
same,promoter activity interaction Z-score,[2]; [15],-0.0648 ± 0.1
same,promoter activity interaction Z-score,[2]; [16],-0.301 ± 0.014
same,promoter activity interaction Z-score,[2]; [17],-0.0679 ± 0.12
same,promoter activity interaction Z-score,[2]; [18],-0.391 ± 0.15
same,promoter activity interaction Z-score,[2]; [19],-0.384 ± 0.18
same,promoter activity interaction Z-score,[2]; [20],-0.385 ± 0.034
same,promoter activity interaction Z-score,[2]; [21],-0.279 ± 0.0034
same,promoter activity interaction Z-score,[2]; [22],-0.565 ± 0.14
same,promoter activity interaction Z-score,[2]; [23],-0.389 ± 0.19
same,promoter activity interaction Z-score,[3]; [8],0.013 ± 0.03
same,promoter activity interaction Z-score,[3]; [9],-0.101 ± 0.1
same,promoter activity interaction Z-score,[3]; [10],0.0307 ± 0.16
same,promoter activity interaction Z-score,[3]; [11],-0.145 ± 0.42
same,promoter activity interaction Z-score,[3]; [12],0.36 ± 0.081
same,promoter activity interaction Z-score,[3]; [13],0.049 ± 0.28
same,promoter activity interaction Z-score,[3]; [14],-0.0293 ± 0.15
same,promoter activity interaction Z-score,[3]; [15],0.0699 ± 0.025
same,promoter activity interaction Z-score,[3]; [16],-0.327 ± 0.23
same,promoter activity interaction Z-score,[3]; [17],0.145 ± 0.13
same,promoter activity interaction Z-score,[3]; [18],0.0776 ± 0.1
same,promoter activity interaction Z-score,[3]; [19],0.0293 ± 0.34
same,promoter activity interaction Z-score,[3]; [20],-0.141 ± 0.27
same,promoter activity interaction Z-score,[3]; [21],-0.0442 ± 0.057
same,promoter activity interaction Z-score,[3]; [22],0.195 ± 0.18
same,promoter activity interaction Z-score,[3]; [23],0.145 ± 0.13
same,promoter activity interaction Z-score,[4]; [8],0.228 ± 0.026
same,promoter activity interaction Z-score,[4]; [9],0.523 ± 0.32
same,promoter activity interaction Z-score,[4]; [10],0.79 ± 0.32
same,promoter activity interaction Z-score,[4]; [11],0.079784 ± 6.4e-05
same,promoter activity interaction Z-score,[4]; [12],0.523 ± 0.44
same,promoter activity interaction Z-score,[4]; [13],0.651 ± 0.083
same,promoter activity interaction Z-score,[4]; [14],0.368 ± 0.14
same,promoter activity interaction Z-score,[4]; [15],-0.205 ± 0.16
same,promoter activity interaction Z-score,[4]; [16],-0.463 ± 0.064
same,promoter activity interaction Z-score,[4]; [17],-0.0368 ± 0.095
same,promoter activity interaction Z-score,[4]; [18],-0.449 ± 0.31
same,promoter activity interaction Z-score,[4]; [19],-0.656 ± 0.25
same,promoter activity interaction Z-score,[4]; [20],0.136 ± 0.46
same,promoter activity interaction Z-score,[4]; [21],0.203 ± 0.1
same,promoter activity interaction Z-score,[4]; [22],-0.688 ± 0.7
same,promoter activity interaction Z-score,[4]; [23],-0.667 ± 0.25
same,promoter activity interaction Z-score,[5]; [8],-0.0279 ± 0.081
same,promoter activity interaction Z-score,[5]; [9],0.621 ± 0.13
same,promoter activity interaction Z-score,[5]; [10],0.0745 ± 0.28
same,promoter activity interaction Z-score,[5]; [11],-0.318 ± 0.5
same,promoter activity interaction Z-score,[5]; [12],0.609 ± 0.057
same,promoter activity interaction Z-score,[5]; [13],0.466 ± 0.37
same,promoter activity interaction Z-score,[5]; [14],-0.327 ± 0.31
same,promoter activity interaction Z-score,[5]; [15],0.0119 ± 0.7
same,promoter activity interaction Z-score,[5]; [16],-0.592 ± 0.34
same,promoter activity interaction Z-score,[5]; [17],0.00802 ± 0.12
same,promoter activity interaction Z-score,[5]; [18],-0.339 ± 0.12
same,promoter activity interaction Z-score,[5]; [19],-0.844 ± 0.1
same,promoter activity interaction Z-score,[5]; [20],-0.359 ± 0.2
same,promoter activity interaction Z-score,[5]; [21],-0.425 ± 0.43
same,promoter activity interaction Z-score,[5]; [22],-1.18 ± 0.85
same,promoter activity interaction Z-score,[5]; [23],-0.876 ± 0.55
same,promoter activity interaction Z-score,[6]; [8],0.227 ± 0.035
same,promoter activity interaction Z-score,[6]; [9],0.219 ± 0.05
same,promoter activity interaction Z-score,[6]; [10],0.143 ± 0.03
same,promoter activity interaction Z-score,[6]; [11],0.36 ± 0.29
same,promoter activity interaction Z-score,[6]; [12],0.625 ± 0.26
same,promoter activity interaction Z-score,[6]; [13],0.233 ± 0.067
same,promoter activity interaction Z-score,[6]; [14],0.113 ± 0.061
same,promoter activity interaction Z-score,[6]; [15],0.411 ± 0.45
same,promoter activity interaction Z-score,[6]; [16],0.0448 ± 0.13
same,promoter activity interaction Z-score,[6]; [17],0.311 ± 0.1
same,promoter activity interaction Z-score,[6]; [18],0.108 ± 0.041
same,promoter activity interaction Z-score,[6]; [19],0.145 ± 0.43
same,promoter activity interaction Z-score,[6]; [20],0.0238 ± 0.4
same,promoter activity interaction Z-score,[6]; [21],0.289 ± 0.11
same,promoter activity interaction Z-score,[6]; [22],0.127 ± 0.06
same,promoter activity interaction Z-score,[6]; [23],-0.0281 ± 0.68
same,promoter activity interaction Z-score,[7]; [8],-0.028 ± 0.45
same,promoter activity interaction Z-score,[7]; [9],0.994 ± 0.066
same,promoter activity interaction Z-score,[7]; [10],0.083 ± 0.48
same,promoter activity interaction Z-score,[7]; [11],0.251 ± 1.2
same,promoter activity interaction Z-score,[7]; [12],1.49 ± 0.11
same,promoter activity interaction Z-score,[7]; [13],0.225 ± 0.61
same,promoter activity interaction Z-score,[7]; [14],0.369 ± 1.3
same,promoter activity interaction Z-score,[7]; [15],-0.607 ± 0.17
same,promoter activity interaction Z-score,[7]; [16],0.247 ± 0.057
same,promoter activity interaction Z-score,[7]; [17],-0.0757 ± 0.41
same,promoter activity interaction Z-score,[7]; [18],0.295 ± 0.29
same,promoter activity interaction Z-score,[7]; [19],-0.698 ± 0.023
same,promoter activity interaction Z-score,[7]; [20],0.059 ± 0.6
same,promoter activity interaction Z-score,[7]; [21],-0.764 ± 0.4
same,promoter activity interaction Z-score,[7]; [22],-0.176 ± 0.18
same,promoter activity interaction Z-score,[7]; [23],0.432 ± 0.65

# — the supplement of paper PMC12282887
